Sampled rows, rich in hits. Any-hit rate of the full collection: about 1.2%.
KCNH2 3.1 inh – qHTS for Inhibitors of KCHN2 3.1: Mutant qHTS; Potassium voltage-gated channel subfamily H member 2, brain isoform KCNH2 3.1 (human); U2OS KCNH2 3.1, thallium flux FluxOr; stronger effect = lower value; activity change, % (tested at about 1.8 µM); actives 0.95% (n = 340,000); AID 720553, 2013;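 active = maximum activity change below -70%; inconclusive = maximum activity change from -70% to -50%; inactive = maximum activity change above -50%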;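 also: thallium influx rate constant from kinetic fluorescence after stimulation buffer; % is scaled to controls: 0 for no effect and ±100 for the full control effect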
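Measured as rate of thallium-driven FluxOr signal in transduced U2OS cells carrying the 3.1 channel, read kinetically for 2 min upon stimulation; values are rate constants scaled to DMSO control wells.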
hERG WT inh – qHTS for Inhibitors of KCHN2 3.1: Wildtype qHTS | U2OS, BacMam KCNH2, thallium flux FluxOr; stronger effect = lower value | AID 720551, 2013 | actives 0.37% (n = 340,000) | activity change, % at 1.84 µM | Voltage-gated inwardly rectifying potassium channel KCNH2 (Homo sapiens), Q12809;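 active = maximum activity change below -70%; inconclusive = maximum activity change between -70% and -50%; inactive = maximum activity change above -50%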; also: % is scaled to controls: 0 for no effect and ±100 for the full control effect
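U2OS cells transduced with wild-type KCNH2 virus are loaded with FluxOr dye for 45 min, and thallium flux is measured in kinetic reads before and after stimulation buffer. Rate constants are normalized to DMSO controls.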
Tb PFK block – qHTS Assay to Find Inhibitors of T. brucei phosphofructokinase | T. brucei PFK, ADP-Glo luminescence | Potency, µM (doses to about 57.5 µM), without a hit: top-dose activity, negative = inhibition, actives largely listed as inhibitors | actives 0.17% (n = 330,000) | AID 485367, 2010; active = well fitted inhibition curve with a large enough effect; inconclusive = small, poorly fitted or top-dose-only effect, or effect the other way;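 also: potency is read from the fitted curve at half-maximal effect; 0% = uninhibited 1x PFK enzyme wells and -100% = no-enzyme wells; nearly all actives have a fitted effect of over 60% in size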
Target sequence (O15648 whole entry, looked up): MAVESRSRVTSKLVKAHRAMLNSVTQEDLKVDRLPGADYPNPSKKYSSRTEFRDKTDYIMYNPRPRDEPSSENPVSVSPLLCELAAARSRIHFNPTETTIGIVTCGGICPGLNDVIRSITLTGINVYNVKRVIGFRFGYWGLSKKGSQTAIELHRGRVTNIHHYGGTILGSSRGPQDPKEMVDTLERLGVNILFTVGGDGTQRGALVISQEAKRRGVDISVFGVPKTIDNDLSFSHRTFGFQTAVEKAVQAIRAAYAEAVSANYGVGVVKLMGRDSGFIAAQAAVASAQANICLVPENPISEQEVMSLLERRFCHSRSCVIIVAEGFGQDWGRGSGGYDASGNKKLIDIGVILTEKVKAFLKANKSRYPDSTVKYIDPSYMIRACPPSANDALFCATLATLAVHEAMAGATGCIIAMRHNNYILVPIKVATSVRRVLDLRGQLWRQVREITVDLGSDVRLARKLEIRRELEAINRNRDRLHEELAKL
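ADP-Glo luminescence quantified ADP after 45 min at room temperature, with 1.25 nM T. brucei PFK, 0.1 mM ATP and 0.5 mM fructose-6-phosphate in pH 8.0 TEA buffer. qHTS titrations up to 57 µM; curves classified by quality.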
PTAP TSG101 blk – qHTS Assay for Iinhibitors of HIV-1 Budding by Blocking the Interaction of PTAP/TSG101. Tumor susceptibility gene 101 protein (Homo sapiens), Q99816. Fluorescence polarization, FITC-PTAP peptide / Tsg101 binding. Potency, µM (titrated, usually from 115 µM), for the others: at the highest dose activity change, negative = inhibition, most hits filed as inhibitors. 340,000 tested, under 10 active; active = well fitted inhibition curve with a large enough effect in the main read-out, with a control signal flat, not every such curve was filed as active; inconclusive = small, poorly fitted or top-dose-only effect, or effect the other way, or a change in a side signal; inactive = no such curve, though single readings can be large or run the other way; also: potency is read from the fitted curve at half-maximal effect; % of control where 0% means no effect
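FP read-out: FITC-PTAP peptide, 50 nM final, binding Tsg101 binding domain, 10 uM final; 20 min, r.t.; 10 mM HEPES pH 7.5, 0.15 M NaCl, 0.01% Tween 20, 3 mM EDTA, 0.1 mM TCEP.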
An asterisk follows results filed as active; i = inactive; ? = inconclusive; · = not tested or not shown; + = active, no number.

SMILES | KCNH2 3.1 inh | hERG WT inh | Tb PFK block | PTAP TSG101 blk
O=C(CN1CCCc2ccccc21)NC(=O)NCc1ccccc1 | -2 | 1 | -6% | -2%
CCN(CC)CCNCC(O)(c1ccc(Cl)cc1)c1ccc(Cl)cc1 | -91* | ? | -3% | -3%
Cc1ccc(Nc2nc(N)nc(CN3CCN(Cc4ccc5c(c4)OCO5)CC3)n2)cc1 | -80* | -44 | 2% | -3%
CCc1ccc(NC(=O)C(=O)NCCN2CCN(C(=O)c3ccc(OC)cc3)CC2)cc1 | -97* | 31 | · | ·
COCCN1CCN(C(=O)c2cc(COc3ccc(F)cc3F)on2)CC1 | · | 9 | -4% | -3%
CCc1nc2ccc(C(=O)NCCCN3CCN(c4ccccc4F)CC3)cc2nc1CC | -4 | 14 | -2% | -2%
CS(=O)(=O)N1CCC(C(=O)Nc2ccc(Br)cc2F)CC1 | -92* | 3 | 1% | -7%
COCCNC(=O)c1cccc(OC2CCN(Cc3cccc(C(C)=O)c3)CC2)c1 | -33 | -5 | 0% | -2%
CC1=NN(c2nc(N)nc(/C(C#N)=C/c3ccc([N+](=O)[O-])o3)n2)C(C)(C)C1 | -72* | -6 | · | -2%
O=c1c(O[C@@H]2O[C@H](CO)[C@H](O)[C@H](O)[C@H]2O)c(-c2ccc(O)c(O)c2)oc2cc(O)cc(O)c12 | · | · | 6.7µM* | ·
Cc1nc(NS(=O)(=O)c2ccccc2)sc1C(=O)N/N=C/c1ccccc1 | -1 | 0 | 5% | -2%
COc1ccc(N)c2c1C(=O)c1ccccc1C2=O | -98* | -10 | 2% | 5%
CCOc1ccc(S(=O)(=O)N2CCC(C(=O)OC(C)C(=O)NC3CCCCC3C)CC2)cc1 (stereo not drawn) | -144* | -203* | -4% | -3%
Cc1ccc(C(=O)N2CCN3C(=O)c4ccccc4C23c2ccc(Cl)cc2)cc1 (stereo not drawn) | -76* | -14 | 2% | -8%
CSc1ccc(NC(=O)NN(c2ccccc2)C2CCS(=O)(=O)C2)cc1 (stereo not drawn) | -13 | -4 | · | ·
O=C(CCC(=O)N1CCOc2ccc(Cl)cc21)NCCCN1CCC(Cc2ccccc2)CC1 | -80* | -44 | ? | -2%
CCN1C(=NCCc2ccc([N+](=O)[O-])cc2)N[C@@H](c2ccccc2)[C@H](C(=O)OC)[C@H]1C | -93* | -19 | 0% | 0%
COc1ccc(Cn2c(CCC(=O)O)nc3cccnc32)cc1 | -72* | -4 | 2% | -4%
CN(CC(=O)Nc1cccc(F)c1)C(=O)CN1C(=O)C2CC=CCC2C1=O (stereo not drawn) | 8 | 12 | 0% | -1%
Cc1ccc(NC(=O)OC(C)N2CCCCC2)cc1NC(=O)OC(C)N1CCCCC1 (stereo not drawn) | -3 | 0 | · | -6%
O=C(NCc1ccccc1)c1ccc(-c2ccc(F)cc2)o1 | -3 | -260* | -1% | -2%
COc1ccc(-c2cnc3c(c2)C(=O)N([C@H](C)CO)C[C@@H](C)[C@@H](CN(C)C(=O)NC2CCCC2)O3)cc1 | -13 | -2 | · | ·
CCOC(=O)C1CCCN(CC(O)COc2ccccc2C(C)=O)C1 (stereo not drawn) | -2 | 11 | -2% | 0%
COc1ccc(-c2[nH]ncc2CN2CCN(c3ccc(F)cc3)CC2)cc1 | -41 | -6 | 8% | -7%
CCOC(=O)N1CCN(c2ccc([N+](=O)[O-])cc2)CC1 | -22 | 2 | -2% | -3%
SMILES | KCNH2 3.1 inh | hERG WT inh | Tb PFK block | PTAP TSG101 blk
O=C(/C=C/c1ccc(F)cc1)NCCCN1CCN(CCCNC(=O)/C=C/c2ccc(F)cc2)CC1 | -92* | -43 | -1% | 1%
Nc1ccc(-c2cnc[nH]2)cc1[N+](=O)[O-] | -4 | -1 | -3% | 1%
CCOc1ccc(NC(=O)C2CCN(S(C)(=O)=O)CC2)cc1 | -7 | 8 | -5% | -4%
CC1(CNC(=O)C(=O)NCC2(C)CO2)CO1 (stereo not drawn) | -8 | 2 | · | -3%
Cc1csc(N=Cc2ccc([N+](=O)[O-])o2)n1 | 1 | 7 | · | ·
O=C(CCN1CCN(c2ccc([N+](=O)[O-])cc2)CC1)c1ccc(Cl)cc1 | -113* | -77* | -23% | -1%
COc1ccc(C(=O)NCC(=O)N/N=C/c2cccc(OC(=O)c3ccco3)c2)cc1OC | -3 | -75* | 5% | -4%
O=C(COC(=O)CSc1ccc(F)cc1)NC1CCCCCC1 | -14 | -22 | 1% | -1%
COc1ccc(CCNC(=O)C2CC3Cn4c(nc5cc(Cl)c(Cl)cc54)C3N2C)cc1 (stereo not drawn) | -13 | -252* | -5% | -2%
CCN(CC1CCCO1)C(=O)C1CCN(C2CCN(Cc3ccccc3C)CC2)CC1 (stereo not drawn) | -2 | -3 | 3% | -3%
CCN(CC1CCCN(CCc2cccc(F)c2)C1)C(=O)c1ccoc1C (stereo not drawn) | -32 | 33 | · | ·
OCC1(CCCc2ccccc2)CCN(C2CCSCC2)CC1 | 1 | 26 | -2% | -1%
CCN1CCN(CCNC(=O)c2ccc3c(c2)N(Cc2ccc(F)cc2)C(=O)/C(=C/c2ccccc2)S3)CC1 | -88* | -20 | 0% | -6%
Cc1ccc(S(=O)(=O)NCc2ccc(C(=O)N3CCN(c4ccc([N+](=O)[O-])cc4)CC3)cc2)cc1 | -96* | -29 | 1% | -1%
Cc1ccc2c(c1)[C@H]1[C@H](CO2)[C@H](c2ccccc2)[C@]2(C)C(=O)N(CC3CCCO3)CC(=O)N12 (stereo partly drawn) | -50 | 7 | 4% | -4%
O=c1c2c3c(sc2ncn1/N=C/c1cccnc1)CCCC3 | -77* | 9 | -1% | -1%
CCc1ccc(OC(=O)c2cccnc2)cc1 | -9 | -1 | -5% | -8%
CCOC(=O)c1c(C)nc2ncccn12 | 14 | -7 | · | -5%
COC(=O)c1ccsc1NC(=O)CSc1nnnn1-c1ccccc1SC | -88* | -22 | -1% | 1%
Cc1ccc(CN2CCN(CCCn3cnc4c(OCc5ccccc5)ncnc43)CC2)cc1 | -97* | -127* | · | 0%
CCOC(=O)N1CCC(NC(=O)c2cc3sccc3n2CC)CC1 | -8 | -10 | -4% | -11%
O=C1CCN(CCc2ccccc2)CCN1[C@H](CSc1ccccc1)c1ccccc1 | -101* | -134* | 1% | 2%
CCN(CC)CCN(C(=O)c1ccc2c(c1)CCCC2)c1nc2ccc(F)cc2s1 | -14 | 26 | 0% | 0%
CC(C)(C)CN1CCC(n2nccc2NC(=O)c2ccccc2Cl)CC1 | 7 | 15 | 0% | 1%
COc1ccccc1CNC(=O)CCC(=O)Nc1nnc(C(C)C)s1 | 2 | 4 | -3% | -1%
Cc1cccc(OCC(=O)Nc2ccc3c(c2)nc(CCN2CCCCC2)n3C)c1 | -77* | 31 | -1% | -1%
